Measured values: PubChem BioAssay (NCATS)
Inconclusive results are not listed. The source made the active and inactive calls. Calls follow the shape of the dose curve; as a rule, active = well fitted curve in the direction sought with a large enough effect; inconclusive = small, poorly fitted or top-dose-only effect, or another doubt; inactive = no such curve, though single readings can be large; an effect the other way counts as inactive or inconclusive.

Key:
KB-3-1 = assay: Cytotoxic Profiling of Annotated Libraries Using Quantitative High-Throughput Screening (AID 1296008); conditions: Five cell lines viability, CellTiter-Glo ATP luminescence, 48-72 h; max response: stronger effect = lower value; also: nearly all actives have a fitted effect of over 60% in size; as to max response: % is scaled to controls: 0 for no effect and ±100 for the full control effect
Method in brief: (§1)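 Cells exposed to compounds for 48 or 72 hr at 37 degrees Celsius. Viability read as ATP-coupled luminescence with CellTiter-Glo after 10 min at room temperature.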

NIH3T3 [1] = assay: as above; conditions: Five cell lines viability, CellTiter-Glo ATP luminescence, 48-72 h; max response: stronger effect = lower value
Method in brief: as §1

HEK293T [2] = assay: qHTS assay to identify novel small-molecules to repurpose for Merkel cell carcinoma treatment (AID 1296009); conditions: MCC and control cell lines, CellTiter-Glo viability, 72 h; at 44.8 µM (top of the series) unless noted; also: nearly all actives have a fitted effect of over 60% in size
Method in brief: (§2)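 Cells were treated for 72 hr at 37 degree celsius with compounds in 8- or 11-point dose response. Viability was read by CellTiter-Glo luminescence, normalized to no-cell (cytotoxicity) and DMSO controls.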

C33A = assay: Primary qHTS to identify gynecologic anti-cancer compounds using libraries of approved drugs and bioactive compounds (AID 1345084); conditions: Gynecologic cancer cell panel viability, ATPlite luminescence, 48 h; series mostly up to 57.5 µM; also: % is scaled to controls: 0 for no effect and ±100 for the full control effect; nearly all actives have a fitted effect of over 55% in size
Method in brief: (§3)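 Five-point cytotoxicity, 48 h drug exposure at 37 C, 5% CO2, on cells seeded 16 h beforehand. ATP content read by ATPlite luminescence.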

CAOV3 = assay: as above; conditions: Gynecologic cancer cell panel viability, ATPlite luminescence, 48 h; series mostly up to 57.5 µM
Method in brief: as §3

CASKI = assay: as above; conditions: Gynecologic cancer cell panel viability, ATPlite luminescence, 48 h; series mostly up to 57.5 µM
Method in brief: as §3

Es-2 = assay: as above; conditions: Gynecologic cancer cell panel viability, ATPlite luminescence, 48 h; series mostly up to 57.5 µM
Method in brief: as §3

HeLa = assay: as above; conditions: Gynecologic cancer cell panel viability, ATPlite luminescence, 48 h; series mostly up to 57.5 µM
Method in brief: as §3

Hek293T [3] = assay: as above; conditions: Gynecologic cancer cell panel viability, ATPlite luminescence, 48 h, control line for the selectivity index; series mostly up to 57.5 µM
Method in brief: as §3

JEG-3 = assay: as above; conditions: Gynecologic cancer cell panel viability, ATPlite luminescence, 48 h; series mostly up to 57.5 µM
Method in brief: as §3

OV90 = assay: as above; conditions: Gynecologic cancer cell panel viability, ATPlite luminescence, 48 h; series mostly up to 57.5 µM
Method in brief: as §3

NIH3T3 [4] = assay: qHTS assay to identify novel small-molecules to repurpose for Merkel cell carcinoma treatment (AID 1296009); conditions: MCC and control cell lines, CellTiter-Glo viability, 72 h; at 44.8 µM (top of the series) unless noted; also: nearly all actives have a fitted effect of over 60% in size
Method in brief: as §2

O=C(O)CC(=O)OC[C@H]1O[C@@H](Oc2ccc3c(c2)OC[C@H]2c4cc5c(cc4O[C@@H]32)OCO5)[C@H](O)[C@@H](O)[C@@H]1O
inactive: max response (KB-3-1) -2.44% | max response (NIH3T3 [1]) -8.59% | outcome (HEK293T [2]) inactive [at 17.4 µM] | Potency (C33A) | Potency (CAOV3) | Potency (CASKI) | Potency (Es-2) | Potency (HeLa) | Potency (Hek293T [3]) | Potency (JEG-3) | Potency (OV90)

CC1(C)CC[C@]2(C(=O)O)CC[C@]3(C)C(=CCC4[C@@]5(C)C[C@@H](O)[C@H](O)C(C)(C)C5CC[C@]43C)C2C1 (stereo partly drawn)
inactive: outcome (KB-3-1) | max response (NIH3T3 [1]) 4.86% | outcome (HEK293T [2]) inactive [at 17.4 µM] | Potency (C33A) | Potency (CAOV3) | Potency (CASKI) | Potency (Es-2) | Potency (HeLa) | Potency (Hek293T [3]) | Potency (JEG-3) | Potency (OV90)

C=C[C@H]1C(O[C@@H]2O[C@H](CO)[C@@H](O)[C@H](O)[C@H]2O)OC=C2C(=O)N3CCc4c([nH]c5ccccc45)C3CC21 (stereo partly drawn)
inactive: outcome (KB-3-1) | max response (NIH3T3 [1]) 2.27% | outcome (HEK293T [2]) inactive [at 17.4 µM] | Potency (C33A) | Potency (CAOV3) | Potency (CASKI) | Potency (Es-2) | Potency (HeLa) | Potency (Hek293T [3]) | Potency (JEG-3) | Potency (OV90)

CC1=C(C(=O)O)/C(=C\CO[C@@H]2O[C@H](CO)[C@@H](O)[C@H](O)[C@H]2O)C(OC(=O)/C=C\c2ccc(O)cc2)C1 (stereo partly drawn)
inactive: outcome (KB-3-1) | max response (NIH3T3 [1]) -21.6% | outcome (HEK293T [2]) inactive [at 17.4 µM] | Potency (C33A) | Potency (CAOV3) | Potency (CASKI) | Potency (Es-2) | Potency (HeLa) | Potency (Hek293T [3]) | Potency (JEG-3) | Potency (OV90)

CC(=O)N[C@@H](C(=O)O[C@H]1CCC(C)(C)[C@@H]2CCC3=C(COC3=O)[C@@]12C)C(C)C
inactive: max response (KB-3-1) -11.9% | outcome (NIH3T3 [1]) | outcome (NIH3T3 [4]) | Potency (C33A) | Potency (CAOV3) | Potency (CASKI) | Potency (Es-2) | Potency (HeLa) | Potency (Hek293T [3]) | Potency (JEG-3) | Potency (OV90)

COc1ccc(CCO[C@@H]2CCCC[C@H]2N2CC[C@@H](O)C2)cc1OC
inactive: max response (KB-3-1) 4.12% | outcome (NIH3T3 [1]) | outcome (NIH3T3 [4]) | Potency (C33A) | Potency (CAOV3) | Potency (CASKI) | Potency (Es-2) | Potency (HeLa) | Potency (Hek293T [3]) | Potency (JEG-3) | Potency (OV90)

Cc1c2cc(c(C(=O)O)c1C)OC1OC(C(O)C(O)C1O)C(O)C(O)C1OC(O2)C(O)C(O)C1O (stereo not drawn)
inactive: outcome (KB-3-1) | outcome (NIH3T3 [1]) | outcome (NIH3T3 [4]) inactive [at 17.4 µM] | Potency (C33A) | Potency (CAOV3) | Potency (CASKI) | Potency (Es-2) | Potency (HeLa) | Potency (Hek293T [3]) | Potency (JEG-3) | Potency (OV90)

CC1(C)CC[C@]2(C(=O)O[C@@H]3O[C@H](CO)[C@@H](O)[C@H](O)[C@H]3O)CC[C@]3(C)C(=CCC4[C@@]5(C)CC[C@H](O[C@@H]6O[C@H](C(=O)O)[C@@H](O)[C@H](O[C@@H]7O[C@H](CO)[C@H](O)[C@H](O)[C@H]7O)[C@H]6O)C(C)(C)C5CC[C@]43C)C2C1 (stereo partly drawn)
inactive: max response (KB-3-1) 3.29% | outcome (NIH3T3 [1]) | outcome (NIH3T3 [4]) inactive [at 9.27 µM] | activity change, negative = cytotoxicity (C33A) -1.04% [at 11.6 µM] | activity change, negative = cytotoxicity (CAOV3) 0.89% [at 11.6 µM] | activity change, negative = cytotoxicity (CASKI) -0.547% [at 11.6 µM] | activity change, negative = cytotoxicity (Es-2) -0.756% [at 11.6 µM] | activity change, negative = cytotoxicity (HeLa) -6.39% [at 11.6 µM] | activity change, negative = cytotoxicity (Hek293T [3]) 7.67% [at 11.6 µM] | activity change, negative = cytotoxicity (JEG-3) 4.29% [at 11.6 µM] | activity change, negative = cytotoxicity (OV90) 1.32% [at 11.6 µM]

CC1CC2OC3(OC2C(C)(C)O)C1C1(C)CCC24CC25CCC(O[C@@H]2OC[C@@H](O)[C@H](O)[C@H]2O)C(C)(C)C5CC=C4C1(C)C3O (stereo partly drawn)
inactive: max response (KB-3-1) 5.34% | max response (NIH3T3 [1]) 0.0478% | outcome (HEK293T [2]) inactive [at 17.4 µM] | Potency (C33A) | Potency (CAOV3) | Potency (CASKI) | Potency (Es-2) | Potency (HeLa) | Potency (Hek293T [3]) | Potency (OV90)

CCc1c(C)nc2c(-c3cnn(-c4cc(CO)ccn4)c3)c[nH]n2c1=O
inactive: max response (KB-3-1) -1.88% | max response (NIH3T3 [1]) -6.61% | outcome (HEK293T [2]) | Potency (C33A) | Potency (CASKI) | Potency (Es-2) | Potency (HeLa) | Potency (Hek293T [3]) | Potency (JEG-3) | Potency (OV90)
